Experimental data published in PubChem BioAssay (NCI).
Compounds without any hit were thinned out: in the full panel of roughly 79,000, 15% have a hit. The source made the active and inactive calls. Rule as the data show it: active = growth inhibition above about 70%; inactive = the rest.

What was measured:
[1] = NCI Yeast Anticancer Drug Screen. Data for the rad50 strain (AID 155);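 also: 0% = growth of vehicle-only cultures of the same strain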; details: S. cerevisiae rad50 strain growth inhibition; at 50.0 µM; active compounds read high
Method in brief: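 Relative growth inhibition (compound vs vehicle) was measured in yeast with a defined repair-gene alteration.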

[2] = NCI Yeast Anticancer Drug Screen. Data for the mec2-1 strain (AID 157); details: S. cerevisiae mec2-1 strain, at 50.0 µM, active compounds read high
Method in brief: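 Vehicle-treated cultures served as reference for growth inhibition of compound-exposed mec2-1 yeast.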

[3] = NCI Yeast Anticancer Drug Screen. Data for the sgs1 mgt1 strain (AID 161);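 also: 0% = growth of cultures given vehicle only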; details: S. cerevisiae sgs1 mgt1 strain, at 50.0 µM, active compounds read high
Method in brief: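 Inhibition of yeast growth, normalised to vehicle-treated controls, is reported for a strain bearing genetic alterations in DNA damage repair.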

[4] = NCI Yeast Anticancer Drug Screen. Data for the cln2 rad14 strain (AID 165);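 also: 0% = growth equal to vehicle treated cultures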; details: S. cerevisiae cln2 rad14 strain, at 50.0 µM, active compounds read high
Method in brief: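 Each compound was tested on cln2 rad14 yeast. Inhibition of growth was calculated against vehicle-exposed controls.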

[5] = NCI Yeast Anticancer Drug Screen. Data for the bub3 strain (AID 167); details: S. cerevisiae bub3 mutant strain, at 50.0 µM, active compounds read high
Method in brief: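 Screening used yeast with an engineered genetic alteration affecting cell cycle control. Compound-exposed cultures were compared with vehicle cultures, and reduced growth was taken as inhibition.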

[6] = NCI Yeast Anticancer Drug Screen. Data for the mlh1 rad18 strain (AID 175); details: S. cerevisiae mlh1 rad18 strain growth inhibition; at 50.0 µM; active compounds read high
Method in brief: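 Vehicle-treated cultures served as the reference for growth inhibition in a yeast strain carrying DNA damage repair alterations exposed to each compound.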

Measured: growth inhibition

C=C1c2nc3ccccc3n2C=C(c2ccccc2)N1c1ccc([N+](=O)[O-])cc1
inactive: [1] 8.05% | [2] 41.6% | [3] 3.75% | [4] 13.6% | [5] 22.4% | [6] 27.9%

O=C(COc1cc(Cl)c(Cl)cc1Cl)Oc1ccccc1
inactive: [1] -0.3% | [2] 4.95% | [3] 7.65% | [4] -8.85% | [5] 8.5% | [6] 3.6%

O=C(O)C(c1ccccc1)C(O)C1CCCCC1 (stereo not given)
inactive: [1] 0.8% | [2] -1.75% | [3] -1.15% | [4] -13.1% | [5] -8.1% | [6] 4.5%

O=c1c2ccccc2nnn1OCc1ccccc1
inactive: [1] 24.5% | [2] 3.1% | [3] 11% | [4] -39.5% | [5] -12.3% | [6] 3.95%

Oc1cc2c(cc1C(c1ccc3c(c1)OCO3)N1CCCC1)OCO2 (stereo not given)
inactive: [1] -4.9% | [2] -9.35% | [3] 8.25% | [4] -27.6% | [5] 19.8% | [6] 28.4%

C1CCN(CCC2CCCCN2)CC1 (stereo not given)
inactive: [1] -23.4% | [2] -32.4% | [3] -41.6% | [4] -33.2% | [5] -37.8% | [6] -28%

CCOC1CCC=CO1 (stereo not given)
inactive: [1] -9.65% | [2] 3.7% | [3] 39% | [4] 28.7% | [5] -21.9% | [6] 39.6%

Cc1cccc2c(=O)[nH]c(=O)[nH]c12
inactive: [1] -14.2% | [2] -12.2% | [3] -2.15% | [4] -58.8% | [5] -4.4% | [6] -20.1%

CCC(=O)Nc1ncnc2ncn(C(=O)CC)c12
inactive: [1] -8.7% | [2] -48.2% | [3] -32.9% | [4] -23.6% | [5] -45.1% | [6] 9.65%

c1ccc(-c2oc3ccccc3c2-c2ccc(OCCN3CCCC3)cc2)cc1
active: [1] 99.5% | [2] 99.6% | [3] 99.7% | [4] 99.3% | [5] 99.3% | [6] 99.5%

Cc1cc(C2(c3cc(C)c(O)c4ncccc34)OC(=O)c3ccccc32)c2cccnc2c1O
inactive: [3] 50.6% | [4] 44% | [5] 66%
active: [1] 84.6% | [2] 85.5% | [6] 87.5%

O=C1CCCCCC1
inactive: [1] 9.95% | [2] -8.9% | [3] 11.2% | [4] -19.2% | [5] -4.45% | [6] 3.4%

NCCCNC/C=C/CNCCCN
inactive: [1] 25.8% | [2] -0.5% | [3] 2.7% | [4] 11.2% | [5] -0.8% | [6] -2.45%

CC(=O)NC(Cc1ccc(O)cc1)C(=O)O (stereo not given)
inactive: [1] 10.8% | [2] 5.25% | [3] -3.4% | [4] -19.4% | [5] -9.05% | [6] -3.45%

N#C/C(=N/Nc1ccccc1)c1ccccc1
inactive: [1] 6.5% | [2] 9.1% | [3] -12.1% | [4] -11.2% | [5] 1.85% | [6] -7.95%

Cc1ccc2c(-c3ccc4ccccc4c3)c3ccccc3cc2c1
inactive: [1] 7.7% | [2] -10.2% | [3] -2.8% | [4] -12.6% | [5] -2.35% | [6] -40.5%

CN1CCCC2C3=CC=C4CC(O)CCC4(C)C3CCC21C (stereo not given)
inactive: [1] 60.4% | [2] 21.5% | [3] 34.9% | [4] 14.5% | [5] 23.9% | [6] 35.5%

CCN(Cc1ccccc1)C(=O)Nc1c(Cl)cccc1Cl
inactive: [1] -13.5% | [2] -30.1% | [3] 1.35% | [4] -1.5% | [5] -9.85% | [6] -4.05%

N#Cc1[nH]cnc1O
inactive: [1] -9.6% | [2] -10.4% | [3] -11.4% | [4] 7.7% | [5] 17.4% | [6] -5.85%

CCCNC(C)=O
inactive: [1] 12.2% | [2] -26.1% | [3] -24.9% | [4] -27.1% | [5] -8.55% | [6] -1.25%

Cc1cccc2c(N=[N+]=[N-])cc(C(F)(F)F)nc12
inactive: [1] 5.35% | [2] 6.7% | [3] -0.6% | [4] -43% | [5] 12.7% | [6] -1.4%

CCCCN(CCCC)C1=Nc2ccccc2-n2c(nnc2C(=O)OCC)C1
inactive: [1] 24.4% | [2] 44.5% | [3] 22.9% | [4] 15.2% | [5] 52% | [6] 50.4%

COc1ccc2cc(C(=O)CCC(=O)O)ccc2c1
inactive: [1] 2.7% | [2] -35% | [3] -16.4% | [4] -21.3% | [5] -38.5% | [6] 0.25%

O=C(Nc1ccccc1C(=O)N/N=C/c1ccccc1Cl)c1ccccc1Cl
inactive: [1] -36.5% | [2] -14.1% | [3] 5.1% | [4] -25.9% | [5] 0.25% | [6] 4.1%

Cn1ncc2c(=S)[nH]c(=O)[nH]c21
inactive: [1] 3.7% | [2] -0.2% | [3] -1.1% | [4] -4.95% | [5] 1.05% | [6] -0.1%

CCCC(O)C(CC)[N+](=O)[O-] (stereo not given)
inactive: [1] 13.6% | [2] 0.95% | [3] 5% | [4] 3.65% | [5] 0.1% | [6] 5.75%

CC(=O)OCC1CC=CCC1C (stereo not given)
inactive: [1] 5.35% | [2] -15.7% | [3] -10.2% | [4] 1.75% | [5] 2.75% | [6] 1.5%

O=C1c2ccccc2C(=O)c2c1nnn2-c1ccccc1
inactive: [1] 41.7% | [2] 5.95% | [3] 21.2% | [4] -4.45% | [5] 17.2% | [6] -2.15%

COc1ccc(NC(=S)NNC(=O)c2nsc3ccccc23)cc1
inactive: [1] 32.5% | [2] 9.85% | [3] 20.8% | [4] 7.35% | [5] -0.8% | [6] -0.15%

CCCCCCC1(C)CCC(=O)O1 (stereo not given)
inactive: [1] 15.3% | [2] 8.45% | [3] 6.2% | [4] -6.25% | [5] -5.9% | [6] 14.4%

COc1ccc(OC(=O)Nc2cccc(Cl)c2)cc1
inactive: [1] 8.4% | [2] 39.1% | [3] 29.8% | [4] -11.3% | [5] 31.4% | [6] 55.6%

CC(=O)Oc1c(/C=C/c2ccccc2)c(OC(C)=O)c2cc(Br)ccc2c1OC(C)=O
inactive: [1] 13.1% | [2] 28.2% | [3] 25.2% | [4] -27% | [5] -17.2% | [6] 29.6%

CCc1cc(C(C)(C)C)c(O)c(C(C)(C)C)c1
inactive: [1] 33.6% | [2] 9.65% | [3] 6.25% | [4] 25.2% | [5] 8.4% | [6] 35.4%

Nc1cc(C(=O)O)ccc1Cl
inactive: [1] -9.7% | [2] -8.1% | [3] -18.9% | [4] -88.8% | [5] -12.2% | [6] -5.4%

c1ccc2c(c1)C1c3ccccc3C2C2OC12 (stereo not given)
inactive: [1] 14.2% | [2] 1.5% | [3] -4% | [4] -2.9% | [5] -10.1% | [6] 34.4%

COc1ccc(/C=N/CCl)cc1
inactive: [1] -1.55% | [2] 2% | [3] 7.05% | [4] -49.3% | [5] -22.1% | [6] -1.2%

CC(=O)OC(C)=O
inactive: [1] -20.2% | [2] 9.9% | [3] 8% | [4] -33% | [5] 7.55% | [6] -16.4%

C/C=C(\C)C(=O)OCC1=CCC2CCC(O)N12 (stereo not given)
inactive: [1] 5.75% | [2] 0.05% | [3] 0.1% | [4] 6.05% | [5] 10.1% | [6] 8.55%

CC1=N/C(=C\c2cccs2)C(=O)O1
inactive: [1] 26.6% | [2] 30.5% | [3] 28.1% | [4] 20.5% | [5] 22.9% | [6] 28.9%

O=C1C2CCC(C2)C12CC1(c3ccccc3)C(=O)c3ccccc3N1O2 (stereo not given)
inactive: [1] -9% | [2] -31.6% | [3] -25.1% | [4] 8.85% | [5] 0.25% | [6] -27.4%
